Laboratory results as given in ChEMBL document CHEMBL3433997, “St. Jude Leishmania screening dataset” (2016).

biological target: Solute carrier family 2, facilitated glucose transporter member 1 (Homo sapiens) (UniProt P11166); assay: ST_JUDE_LEISH: Cytotoxicity at 2uM final concentration against transgenic Leishmania Mexicana promastigotes LmGLUT1 that are glucose transport deficient and complemented with the human glucose transporter GLUT1. Activity is measured by DNA content using SYBR green in vitro; type: functional
Sequence (P11166 whole entry): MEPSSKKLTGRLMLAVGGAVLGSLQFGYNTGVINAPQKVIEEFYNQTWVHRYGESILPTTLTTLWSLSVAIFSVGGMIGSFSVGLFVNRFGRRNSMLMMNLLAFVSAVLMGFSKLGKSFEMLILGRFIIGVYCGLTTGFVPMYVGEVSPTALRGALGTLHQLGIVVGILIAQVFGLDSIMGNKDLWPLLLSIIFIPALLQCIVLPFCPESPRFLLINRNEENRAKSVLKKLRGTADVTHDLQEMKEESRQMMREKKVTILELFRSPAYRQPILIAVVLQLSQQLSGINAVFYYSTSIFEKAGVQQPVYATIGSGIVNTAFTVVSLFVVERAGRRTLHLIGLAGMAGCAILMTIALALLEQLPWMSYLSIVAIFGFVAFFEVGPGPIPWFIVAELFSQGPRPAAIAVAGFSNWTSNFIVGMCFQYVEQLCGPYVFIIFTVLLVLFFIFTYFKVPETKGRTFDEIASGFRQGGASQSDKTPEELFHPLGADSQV

SMILES	inhibition [%]
COc1ccc(CN2CCCN(Cc3cccc(NC(=O)c4ccc(-c5ccccc5)cc4)c3)CC2)cc1	-0.75
CNCCNCc1ccc(-c2ccc(-c3nc4cc(C(F)(F)F)ccc4[nH]3)s2)cc1	2.21
Cc1nc(NC2=NCN(CCCN3CCOCC3)CN2)nc2c(C)cccc12	8.37
CCc1cn(C)c2c(N3CCCC3=O)cc(C(=O)N[C@@H](Cc3ccccc3)[C@H](O)CNC(C)(C)CCCC(C)C)cc12	3.03
CN(C(=O)/C=C/c1cc(C(F)(F)F)ccc1F)C1CCN(CCCCCNC(=O)/C=C/c2ccc(Cl)c(Cl)c2)C1 (stereo not given)	0.02
COc1ccc(-c2cccc(NC(=O)c3cccc(Cl)c3)c2)cc1CN1CCNCC1	2.8
C=CCc1cccc(C)c1OCCCON1C(=N)N=C(N)NC1(C)C	1.09
N=C(N)Nc1nc(-c2cccc(NC(=O)CCCCCCCON3C(N)=NC(N)=NC34CCCCC4)c2)cs1	2.45
CC1CN(Cc2ccc(C#N)cc2)CCN1c1ccc(NC(=O)c2cccs2)cc1 (stereo not given)	8.47
COC(=O)c1ccc2nc(-c3cc(-c4cccc(-c5ccccc5)c4)cnc3N)[nH]c2c1	5.22
COc1c(C2CCN(CCCCNC(=O)c3ccc(NC(=O)c4ccc(C#N)cc4)cc3)CC2)ccc2c1CCCC2	1.73
COc1ccc(S(=O)(=O)Nc2cc(Br)cc3c2OCCC3)cc1N1CCN(C(=O)C(Cl)(Cl)Cl)CC1	-1.16
Oc1ccc(Nc2ccnc3cc(Cl)ccc23)cc1	3.83
CN(Cc1cccc(F)c1)C1CCN(c2cc(NC(=O)c3cccc(F)c3)ccn2)CC1	3.06
Cc1cccc2nc(-c3cccc(-c4ccc(CNCc5ccc(S(C)(=O)=O)cc5)cc4)c3)[nH]c12	11.9
Cc1cc(C)c(C)c(S(=O)(=O)N2CCCCC(c3ccc(F)c(F)c3)=N2)c1C	2.94
c1cc(C2=NC3CCCCC3N2)ccc1OCCCCCOc1ccc(C2=NC3CCCCC3N2)cc1 (stereo not given)	2.83
COc1c(I)cc(Cc2cnc(N)nc2N)cc1I	6.68
CCc1n[nH]c(C(=O)NC2CCN(CC3(c4ccc(OC)cc4)CCCCC3)CC2)c1C	3.43
CC(=O)Nc1ccc(CN2CCc3ccc(NS(=O)(=O)c4ccc(-c5cccc(C(F)(F)F)c5)cc4)cc3CC2)s1	2.54
O=C(Nc1cc2cc(-c3ccc(CN4CCCCC4)cc3)ccc2n2cnnc12)NC1CCCC1	22.1
Clc1cccc(CNC2CCN(CC3CCCCC3)CC2)c1	4.03
Clc1ccc(-c2ccc(CNCCCN3CCCC3)cc2)cc1	4.04
CCOc1ccc(C2CCN(CCCCNC(=O)c3ccc(NC(=O)c4ccc(Cl)cc4)cc3)CC2)c(OCC)c1	4.52
O=C(Nc1cccnc1)c1cc(-c2cc(Cl)ccc2O)n[nH]1	2.55

biological target: Hexose transporter 1 (Plasmodium falciparum) (UniProt O97467); assay: ST_JUDE_LEISH: Cytotoxicity at 2uM final concentration against transgenic Leishmania Mexicana promastigotes LmPfHT that are glucose transport deficient and complemented with the Plasmodium falciparum hexose transporter. Activity is measured by DNA content using SYBR green in vitro; type: functional

SMILES	inhibition [%]
COc1cccc(N(CCCN2C(=O)c3cccc4cccc(c34)C2=O)C(=O)c2ccccc2C)c1	7.4
CCN(CC)CCCN(CCCN(CC)CC)c1cc(C)nc(Nc2ccc3cc(Br)ccc3c2)n1	4.9
O=C(NCCCCN1CCC(c2ccc3c(c2OCc2ccccn2)CCCC3)CC1)c1ccc(NC(=O)c2ccc(Cl)cc2)cc1	0.31
CN1CCN(CCCN(Cc2csc(-c3ccc(CNCc4ccccc4)cc3)n2)C(=O)Nc2cc(Cl)cc(Cl)c2)CC1	6.74
CCNC(=O)Nc1cccc(-c2cccc(-c3nc4cc(C(F)(F)F)ccc4[nH]3)c2)c1	7.8
COc1cc(Cc2cnc(N)nc2N)ccc1OCc1ccc(F)c(F)c1	5.38
Cc1nc(NCCc2c[nH]cn2)cc(NCc2ccccc2)n1	3.44
CCN(CC)S(=O)(=O)c1ccc(Cl)c(C(=O)Nc2ccc3nc(C)sc3c2)c1	-0.92
O=C(/C=C/c1ccc(Cl)c(Cl)c1)NCCCCCN1CCC(CCNC(=O)/C=C/c2ccccc2F)CC1	-1.13
Cc1cccc2nc(-c3ccc(-c4ccc(NC(=O)Nc5cccc(C#N)c5)cc4)s3)[nH]c12	6.92
COc1ccc(NC(=O)C2c3ccccc3C(=O)N(C3CCCC3)C2c2cccs2)c(OC)c1 (stereo not given)	-0.63
CC(C)CCN1CCC(Oc2cccc(NC(=O)c3ccc(C(F)(F)F)cc3)c2)CC1	-0.13
N#CCCN1CCN(Cc2cccc(-c3ccc(-c4nc5ccccc5[nH]4)s3)c2)CC1	-2.37
O=C(NCCN1CCOCC1)c1ccc(-c2ccc(CNCCCc3ccccc3)cc2)nc1	-3
O=C(C=Cc1ccc(F)cc1)N1CCN(S(=O)(=O)c2ccc(Cl)cc2)CC1	-1.62
COc1ccc(CN2CCCN(Cc3cccc(NC(=O)c4ccc(-c5ccccc5)cc4)c3)CC2)cc1	-1.14
CNCCNCc1ccc(-c2ccc(-c3nc4cc(C(F)(F)F)ccc4[nH]3)s2)cc1	0.84
Cc1nc(NC2=NCN(CCCN3CCOCC3)CN2)nc2c(C)cccc12	17.2
CCc1cn(C)c2c(N3CCCC3=O)cc(C(=O)N[C@@H](Cc3ccccc3)[C@H](O)CNC(C)(C)CCCC(C)C)cc12	4.09
CN(C(=O)/C=C/c1cc(C(F)(F)F)ccc1F)C1CCN(CCCCCNC(=O)/C=C/c2ccc(Cl)c(Cl)c2)C1 (stereo not given)	1.48

SMILES	inhibition [%]
COc1ccc(-c2cccc(NC(=O)c3cccc(Cl)c3)c2)cc1CN1CCNCC1	2.6
C=CCc1cccc(C)c1OCCCON1C(=N)N=C(N)NC1(C)C	2.76
N=C(N)Nc1nc(-c2cccc(NC(=O)CCCCCCCON3C(N)=NC(N)=NC34CCCCC4)c2)cs1	4.13
CC1CN(Cc2ccc(C#N)cc2)CCN1c1ccc(NC(=O)c2cccs2)cc1 (stereo not given)	8.63
COC(=O)c1ccc2nc(-c3cc(-c4cccc(-c5ccccc5)c4)cnc3N)[nH]c2c1	5.28
COc1c(C2CCN(CCCCNC(=O)c3ccc(NC(=O)c4ccc(C#N)cc4)cc3)CC2)ccc2c1CCCC2	0.65
COc1ccc(S(=O)(=O)Nc2cc(Br)cc3c2OCCC3)cc1N1CCN(C(=O)C(Cl)(Cl)Cl)CC1	-1.14
Oc1ccc(Nc2ccnc3cc(Cl)ccc23)cc1	4.67
CN(Cc1cccc(F)c1)C1CCN(c2cc(NC(=O)c3cccc(F)c3)ccn2)CC1	3.18
Cc1cccc2nc(-c3cccc(-c4ccc(CNCc5ccc(S(C)(=O)=O)cc5)cc4)c3)[nH]c12	6.88
Cc1cc(C)c(C)c(S(=O)(=O)N2CCCCC(c3ccc(F)c(F)c3)=N2)c1C	-0.61
c1cc(C2=NC3CCCCC3N2)ccc1OCCCCCOc1ccc(C2=NC3CCCCC3N2)cc1 (stereo not given)	5.62
COc1c(I)cc(Cc2cnc(N)nc2N)cc1I	4.23
CCc1n[nH]c(C(=O)NC2CCN(CC3(c4ccc(OC)cc4)CCCCC3)CC2)c1C	2.97
CC(=O)Nc1ccc(CN2CCc3ccc(NS(=O)(=O)c4ccc(-c5cccc(C(F)(F)F)c5)cc4)cc3CC2)s1	2.18
O=C(Nc1cc2cc(-c3ccc(CN4CCCCC4)cc3)ccc2n2cnnc12)NC1CCCC1	6.44
Clc1cccc(CNC2CCN(CC3CCCCC3)CC2)c1	4.11
Clc1ccc(-c2ccc(CNCCCN3CCCC3)cc2)cc1	3.04
CCOc1ccc(C2CCN(CCCCNC(=O)c3ccc(NC(=O)c4ccc(Cl)cc4)cc3)CC2)c(OCC)c1	3.34
O=C(Nc1cccnc1)c1cc(-c2cc(Cl)ccc2O)n[nH]1	2.47
